According to PubChem BioAssay AID1159580 (chemical genetic matrix, 2015):
“And” between values parts separate entries of the source, which are not always exact repeats. Identical values can stand only once. Screen size: about 5,500 compounds; about 2,000 (36%) were called active. Inconclusive results (about 18%) are left out. No stated cut-off is given here; in the data, active means normalized growth mostly below about 0.91 (no sharp cut-off); inconclusive means no clear call, values can overlap the other calls; inactive means mostly above about 0.92. The list shows a part of the results.

Test: chemical genetic growth profiling, strain panel (AID 1159580);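 further: tested at 20 µM; growth read once vehicle control cultures reached saturation at 30 °C; 1 = growth at the plate median or of vehicle wells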
Settings: growth OD

Measured: normalized growth

CN(C)C(=O)Oc1cccc([N+](C)(C)C)c1
inactive: S. cerevisiae deletion strains, locus YJR075W, strain HOC1, stronger effect = lower value 1.02 | S. cerevisiae deletion strains, locus YKL009W, strain mrt4, stronger effect = lower value 0.969 | S. cerevisiae deletion strains, locus YKL068W, stronger effect = lower value 0.988 | S. cerevisiae deletion strains, locus YKL085W, strain MDH1 (second series), stronger effect = lower value 0.985 | S. cerevisiae deletion strains, locus YKL085W, strain MDH1, stronger effect = lower value 0.985 | S. cerevisiae deletion strains, locus YKL160W, strain elf1, stronger effect = lower value 0.996 | S. cerevisiae deletion strains, locus YKL190W, strain CNB1, stronger effect = lower value 1 | S. cerevisiae deletion strains, locus YKR001C, strain vps1, stronger effect = lower value 0.983 | S. cerevisiae deletion strains, locus YKR026C, strain gcn3, stronger effect = lower value 0.984 | S. cerevisiae deletion strains, locus YKR091W, strain srl3, stronger effect = lower value 0.995 | S. cerevisiae deletion strains, locus YLL001W, strain dnm1, stronger effect = lower value 0.988 | S. cerevisiae deletion strains, locus YLL026W, stronger effect = lower value 1 | S. cerevisiae deletion strains, locus YLL041C, strain sdh2, stronger effect = lower value 1.01 | S. cerevisiae deletion strains, locus YLR027C, strain aat2, stronger effect = lower value 0.984 | S. cerevisiae deletion strains, locus YLR039C, strain RIC1, stronger effect = lower value 0.985 | S. cerevisiae deletion strains, locus YLR058C, strain SHM2, stronger effect = lower value 0.996 | S. cerevisiae deletion strains, locus YLR102C, strain apc9, stronger effect = lower value 0.995 | S. cerevisiae deletion strains, locus YLR113W, strain HOG1, stronger effect = lower value 0.989 | S. cerevisiae deletion strains, locus YLR221C, strain rsa3, stronger effect = lower value 0.99 | S. cerevisiae deletion strains, locus YLR258W, strain gsy2, stronger effect = lower value 1 | S. cerevisiae deletion strains, locus YLR262C, strain YPT6 (second series), stronger effect = lower value 1 | S. cerevisiae deletion strains, locus YLR262C, strain YPT6, stronger effect = lower value 1.02 | S. cerevisiae deletion strains, locus YLR268W, strain sec22, stronger effect = lower value 0.956 | S. cerevisiae deletion strains, locus YLR320W, strain mms22, stronger effect = lower value 0.996 | S. cerevisiae deletion strains, locus YLR330W, strain CHS5, stronger effect = lower value 0.982 | S. cerevisiae deletion strains, locus YLR342W, strain FKS1 (second series), stronger effect = lower value 0.998 | S. cerevisiae deletion strains, locus YLR342W, strain FKS1, stronger effect = lower value 1.01 | S. cerevisiae deletion strains, locus YLR357W, strain rsc2, stronger effect = lower value 0.964 | S. cerevisiae deletion strains, locus YLR370C, strain arc18, stronger effect = lower value 1 | S. cerevisiae deletion strains, locus YLR371W, strain rom2, stronger effect = lower value 0.983 | S. cerevisiae deletion strains, locus YLR384C, strain iki3, stronger effect = lower value 1 | S. cerevisiae deletion strains, locus YLR418C, strain cdc73, stronger effect = lower value 0.972 | S. cerevisiae deletion strains, locus YML016C, strain PPZ1, stronger effect = lower value 0.987 | S. cerevisiae deletion strains, locus YML032C, strain rad52, stronger effect = lower value 0.982 | S. cerevisiae deletion strains, locus YML120C, strain ndi1, stronger effect = lower value 0.999 | S. cerevisiae deletion strains, locus YML124C, strain tub3, stronger effect = lower value 0.984 | S. cerevisiae deletion strains, locus YMR058W, strain fet3, stronger effect = lower value 1.01 | S. cerevisiae deletion strains, locus YMR078C, strain ctf18, stronger effect = lower value 0.984 | S. cerevisiae deletion strains, locus YMR125W, strain sto1, stronger effect = lower value 0.976 | S. cerevisiae deletion strains, locus YMR129W, stronger effect = lower value 0.997 | S. cerevisiae deletion strains, locus YMR205C, strain PFK2, stronger effect = lower value 0.994 | S. cerevisiae deletion strains, locus YMR223W, strain ubp8, stronger effect = lower value 0.995 | S. cerevisiae deletion strains, locus YMR231W, strain pep5, stronger effect = lower value 0.999 | S. cerevisiae deletion strains, locus YMR263W, strain SAP30, stronger effect = lower value 0.996 and 1.01 | S. cerevisiae deletion strains, locus YMR307W, strain GAS1, stronger effect = lower value 0.984 and 1.02 | S. cerevisiae deletion strains, locus YNL067W, strain RPL9B, stronger effect = lower value 1.01 | S. cerevisiae deletion strains, locus YNL071W, strain lat1, stronger effect = lower value 1.01 | S. cerevisiae deletion strains, locus YNL153C, strain GIM3, stronger effect = lower value 1.01 | S. cerevisiae deletion strains, locus YNL175C, strain NOP13, stronger effect = lower value 1.01 | S. cerevisiae deletion strains, locus YNL183C, strain NPR1, stronger effect = lower value 0.953 | S. cerevisiae deletion strains, locus YNL197C, strain WHI3, stronger effect = lower value 1.02 | S. cerevisiae deletion strains, locus YNL209W, strain ssb2, stronger effect = lower value 0.994 | S. cerevisiae deletion strains, locus YNL224C, strain SQS1, stronger effect = lower value 1 | S. cerevisiae deletion strains, locus YNL233W, strain BNI4, stronger effect = lower value 0.988 | S. cerevisiae deletion strains, locus YNL248C, strain rpa49, stronger effect = lower value 0.99 | S. cerevisiae deletion strains, locus YNL250W, strain rad50, stronger effect = lower value 0.978 | S. cerevisiae deletion strains, locus YNL271C, strain bni1, stronger effect = lower value 0.983 | S. cerevisiae deletion strains, locus YNL298W, strain CLA4, stronger effect = lower value 0.979 | S. cerevisiae deletion strains, locus YNL307C, strain MCK1, stronger effect = lower value 0.982 | S. cerevisiae deletion strains, locus YNL322C, strain KRE1 (second series), stronger effect = lower value 0.989 | S. cerevisiae deletion strains, locus YNR049C, strain mso1, stronger effect = lower value 0.98 | S. cerevisiae deletion strains, locus YNR052C, strain pop2, stronger effect = lower value 0.982 | S. cerevisiae deletion strains, locus YOL006C, strain TOP1, stronger effect = lower value 1.03 | S. cerevisiae deletion strains, locus YOL012C, strain htz1 1.09 | S. cerevisiae deletion strains, locus YOL147C, strain pex11, stronger effect = lower value 0.985 | S. cerevisiae deletion strains, locus YOR001W, strain rrp6, stronger effect = lower value 0.989 | S. cerevisiae deletion strains, locus YOR061W, strain CKA2, stronger effect = lower value 0.987 | S. cerevisiae deletion strains, locus YOR069W, strain VPS5, stronger effect = lower value 0.986 | S. cerevisiae deletion strains, locus YOR070C, strain gyp1, stronger effect = lower value 1 | S. cerevisiae deletion strains, locus YOR080W, strain dia2, stronger effect = lower value 0.996 | S. cerevisiae deletion strains, locus YOR083W, strain WHI5 (second series), stronger effect = lower value 1.01 | S. cerevisiae deletion strains, locus YOR083W, strain WHI5, stronger effect = lower value 0.998 | S. cerevisiae deletion strains, locus YOR106W, strain vam3, stronger effect = lower value 0.998 | S. cerevisiae deletion strains, locus YOR136W, strain idh2, stronger effect = lower value 0.992 | S. cerevisiae deletion strains, locus YOR144C, strain elg1, stronger effect = lower value 0.994 | S. cerevisiae deletion strains, locus YOR184W, strain ser1, stronger effect = lower value 0.99 | S. cerevisiae deletion strains, locus YOR231W, strain MKK1, stronger effect = lower value 1.02 | S. cerevisiae deletion strains, locus YOR265W, strain rbl2, stronger effect = lower value 0.996 | S. cerevisiae deletion strains, locus YOR270C, strain vph1, stronger effect = lower value 1.03 | S. cerevisiae deletion strains, locus YOR290C, strain snf2, stronger effect = lower value 1.01 | S. cerevisiae deletion strains, locus YOR316C, strain cot1, stronger effect = lower value 0.994 | S. cerevisiae deletion strains, locus YPL051W, strain arl3, stronger effect = lower value 1 | S. cerevisiae deletion strains, locus YPL055C, strain LGE1, stronger effect = lower value 1.02 | S. cerevisiae deletion strains, locus YPL078C, strain atp4, stronger effect = lower value 0.994 | S. cerevisiae deletion strains, locus YPL106C, strain sse1, stronger effect = lower value 0.973 | S. cerevisiae deletion strains, locus YPL240C, strain hsp82, stronger effect = lower value 1 | S. cerevisiae deletion strains, locus YPL241C, strain CIN2, stronger effect = lower value 1 | S. cerevisiae deletion strains, locus YPL256C, strain CLN2, stronger effect = lower value 0.986 | S. cerevisiae deletion strains, locus YPR119W, strain clb2, stronger effect = lower value 0.995 | S. cerevisiae deletion strains, locus YPR141C, strain kar3, stronger effect = lower value 0.978 | S. cerevisiae deletion strains, locus YPR163C, strain tif3, stronger effect = lower value 0.984 | S. cerevisiae deletion strains, locus YPR167C, strain met16, stronger effect = lower value 0.984 | S. cerevisiae deletion strains, strain wtn01, stronger effect = lower value 0.964 | S. cerevisiae strains, strain wild type, stronger effect = lower value 1.01
